From PubChem
Rows were chosen to be rich in hits. Some 1.1% of all compounds tested hit in one or more screens of this group.
SRC2 inh – inhibits human steroid receptor coactivator 2; 370,000 tested, 0.17% active; inhibition, % at 9 µM; Q15596; HEK293 GAL4-SRC2 luciferase reporter, luminescence; AID 651957;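 active = inhibition above the mean inhibition of all tested compounds plus 3 SD, set per campaign, cut at about 52% in these data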;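 also: 0% = DMSO treated cells and 100% = cells given Gossypol at 36 µM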
COUP-TFII inh – inhibitors of human COUP-TFII (NR2F2) | AID 686940 | 370,000 tested, 0.7% active | HEK293T NGFI-A luciferase reporter, luminescence | inhibition, % at 8.6 µM;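 active = inhibition above a per-plate cutoff, mean inhibition of test wells between control levels plus 3 SD, cut at about 38% in these data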;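 also: cells cotransfected with COUP-TFII expression vector driving the NGFI-A reporter; 0% = median of COUP-TF2 test wells and 100% = reporter-only cells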
LRH-1 inv ag – suppresses constitutive activity of human LRH-1. O00482. HEK293T StAR-luciferase reporter, LRH-1 transfected, 24 h. inhibition, % at 3.6 µM. 360,000 tested, 0.13% active;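 active = inhibition above the mean inhibition of all tested compounds plus 3 SD, cut at about 73% in these data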;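 also: 0% = DMSO wells and 100% = reporter-only cells lacking LRH-1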
GalR3 antag – blocks the human galanin receptor 3; HEK293 GalR3-CNG cAMP membrane potential fluorescence; galR3 body fused to GalR1 C-terminus; inhibition, % at 3 µM; 360,000 tested, 0.44% active; AID 651719;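 active = inhibition above the screen-wide average plus 3 SD, cut at about 13% in these data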;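 also: forskolin and galanin both at EC90 stimulate the cells; cAMP rise reported by CNG channel membrane potential dye signal; 0% = forskolin plus galanin with DMSO and 100% = forskolin alone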
NCOA3 inh – inhibits human SRC3 coactivator; HEK293 GAL4-SRC3 luciferase reporter, luminescence; inhibition, % at 3.6 µM; 360,000 tested, 0.17% active;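 active = inhibition above a per-campaign cutoff, the mean of all compounds plus 3 SD, cut at about 60% in these data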;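 also: 0% = DMSO-treated cells and 100% = gossypol-treated cells at 36 µM; higher means less SRC3-driven luciferase light from the GAL4 reporter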
NCOA1 inh – human NCOA1 inhibition. Q15788. HEK293 GAL4-SRC1 luciferase reporter, luminescence. inhibition, % at 3.6 µM. 360,000 tested, 0.12% active. AID 588354;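 active = inhibition above the campaign mean plus 3 SD, with each screening campaign given its own cutoff, cut at about 60% in these data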;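 also: 0% = DMSO treated cells and 100% = gossypol at 36 µM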
Active calls of the source: *; x = no result shown.

SMILES	SRC2 inh	COUP-TFII inh	LRH-1 inv ag	GalR3 antag	NCOA3 inh	NCOA1 inh
COC(=O)C1=C(C)N(Cc2ccc(Br)cc2)C(=S)NC1c1ccccc1 (stereo not drawn)	0	4	x	-7	x	x
O=C1C(=C(I)I)c2ccccc2-c2ccccc21	86*	28	44	-9	-33	-77
CCC(=O)Nc1cc2nn(-c3ccc(C)cc3)nc2cc1C	6	46*	18	-4	34	44
Cc1nc2ccc(NS(=O)(=O)c3ccc4c(c3)OCCO4)cc2s1	25	65*	41	102*	13	17
O=C(Nc1ccc([N+](=O)[O-])cc1)c1ccc(Cn2cc([N+](=O)[O-])cn2)cc1	-26	0	78*	-1	48	54
COc1cccc(/C=N/NC(=O)c2ccc(-c3ccccc3)cc2)c1O	16	12	53	3	68*	45
CCCCC1O[C@@H](C)[C@@H]2CN3CCc4c([nH]c5ccccc45)[C@@H]3C[C@@H]2N1C (stereo partly drawn)	-18	-5	x	-8	x	x
COC(=O)[C@]12C[C@H](CC(=O)N3CCCCC3)C(=O)N(Cc3ccc(Cl)cc3Cl)C1=C[C@H](C(C)(C)C)O[C@@H]2C	-7	-7	x	x	x	x
CC(C)Cc1ccc(C(C)C(=O)Nc2nccs2)cc1 (stereo not drawn)	-6	2	2	-6	8	5
O=C(NC1CCCCC1)C(c1cccnc1)N(C(=O)CCl)c1ccccc1Cl (stereo not drawn)	59*	9	58	4	59	51
O=C(N/N=C\c1c(O)ccc2ccccc12)c1cncc(Br)c1	17	-17	28	-3	69*	51
COc1cccc(/C=N/Nc2ncnc(Cl)c2N)c1O	30	-4	-14	-5	66*	2
CCOc1ccc(-n2c(-c3ccc(Br)cc3)c[n+]3c2CCCCC3)cc1	16	25	54	18*	42	11
CC(C)(C)c1nnc(N/N=C/c2cc(Br)ccc2O)n(N)c1=O	32	5	2	-11	76*	67*
CSc1ccc(CN(C)C(=O)c2cc(Cl)c3c(c2)OCCO3)cc1	15	8	6	-10	2	-20
O=C1[C@@H]2Cc3c([nH]c4ccccc34)C(c3ccc([N+](=O)[O-])cc3)N2C(=O)CN1C1CC1 (stereo partly drawn)	-8	26	51	-12	69*	75*
CCn1c(Oc2ccccc2F)nc2c1c(=O)n(C)c(=O)n2C	59*	12	26	-5	60	68*
COc1ccc(C2C(C#N)=C(N)SC(N)=C2C#N)cc1OC	-14	-2	15	-3	-3	-21
CCCCN(C)C(=O)CNc1nnnn1-c1ccccc1	-8	-12	x	x	x	x
C/C(=N\Nc1ccc2nncn2n1)c1ccccn1	19	-21	17	-2	76*	73*
C=CCn1cc(/C=C/c2cc[n+](C)cc2)c2ccccc21	13	49*	38	-10	18	14
CC(C)(C)c1ccc(C(=O)CCC(=O)OCC(=O)NCCc2ccc(S(N)(=O)=O)cc2)cc1	54*	29	26	-7	-2	-3
CN1C(=O)C(=O)N2C(=C[C@]3(c4c[nH]c5ccccc45)c4ccccc4N[C@H]23)C1=O	x	5	x	x	x	x
COC(=O)[C@]12C[C@H](CC(=O)NCCCN3CCCC3=O)C(=O)N(Cc3ccc4c(c3)OCO4)C1=C[C@H](C(C)(C)C)O[C@@H]2C	3	6	x	-5	x	x
Cc1ccc(N(C(=O)CCl)C(C(=O)NC2CCCCC2)c2cccnc2)cc1C (stereo not drawn)	63*	21	x	3	x	x
SMILES	SRC2 inh	COUP-TFII inh	LRH-1 inv ag	GalR3 antag	NCOA3 inh	NCOA1 inh
CCOC(=O)CCSc1nc(C(C)(C)C)cc(C(F)(F)F)c1C#N	70*	-17	1	-5	17	11
CC(=C/c1ccccc1)/C=N/n1c(-c2ccncc2)n[nH]c1=S	36	27	11	-3	58	63*
CCOC(=O)N1CCN(C(=O)C[C@H]2C[C@@]3(C(=O)OC)C(=C[C@H](C(C)C)O[C@@H]3C3CC3)N(Cc3ccc4c(c3)OCO4)C2=O)CC1	6	-8	x	x	x	x
C(=N\Nc1nc2ccccc2[nH]1)/c1cccc2cccnc12	2	-40	64	5	62*	-11
COC(=O)[C@]12C[C@H](CC(=O)N3CCN(C(=O)c4ccco4)CC3)C(=O)N(CCC3=CCCCC3)C1=C[C@H](C(C)(C)C)O[C@@H]2C	-14	7	x	-7	x	x
COC(=O)C1=C(C)N(C)C(=NCc2ccc(OC)cc2)NC1c1ccccc1C(F)(F)F (stereo not drawn)	-16	10	x	-8	x	x
CC(C)NC(=O)N[C@H]1C[C@@H]2O[C@H](CO)CC[C@@H]2O[C@@H]1CCc1ccc(-c2ccccc2F)cc1	-12	11	x	x	x	x
COc1ccc(-c2nnn3c2Cn2c4ccccc4c(=O)n2[C@@H](C(C)C)C3)cc1	17	-11	x	x	x	x
CCOC(=O)[C@]12CCCC=C1N(CCCOC)C(=O)[C@@H]2CC(=O)NCc1cccc(C(F)(F)F)c1	4	0	x	x	x	x
COC(=O)[C@]12C[C@H](CC(=O)NCc3ccc(C)o3)C(=O)N(Cc3ccc4c(c3)OCO4)C1=C[C@H](C(C)C)O[C@@H]2C1CC1	18	-11	x	x	x	x
O=C(CCN1C(=O)S/C(=C\c2ccc(Cl)cc2)C1=O)Nc1ccc(C(=O)O)cc1	-8	-3	-6	-2	10	-23
CC1(C)CC(=O)c2sc(N3CCCCC3)nc2C1	-41	-11	-64	-2	-119	-72
COc1ccc(N(C(=O)CCl)C(C(=O)NCCc2ccccc2)c2cccs2)cc1Cl (stereo not drawn)	48	26	40	-6	76*	3
O=C(CCl)N1N=C(c2cccs2)CC1c1ccco1 (stereo not drawn)	60*	11	-2	10	41	35
Cc1ccc(CN2CCc3c(OCc4ccc(F)cc4)cccc3C2=O)cc1	13	22	3	-6	16	10
COC(=O)C(C)Sc1nc2c(c(=O)[nH]c(=O)n2C)n1CCCc1ccccc1 (stereo not drawn)	-7	-10	0	53*	13	-4
Cc1cc([N+](=O)[O-])nn1Cc1ccc(C(=O)N/N=C/c2ccc(O)cc2O)cc1	17	-3	67	-9	77*	56
Cc1ccccc1NC(=O)OC1CCC12CCC(c1ccccc1)CC2 (stereo not drawn)	9	-5	x	x	x	x
COc1ccc(S(=O)(=O)N2CCOCC2)cc1NC(=O)CCNC(=O)c1ccc(Cl)cc1	12	4	-9	-4	-11	-5
